# Measured values taken from the supplement of paper PMC8728848.
# This is one part of a sample in which the strongest signals are shown more often than they occur.
# B1: LICBM33A (Lactococcus lactis), Q9CE94 (protein)
# chain: MKKLLTGLLVAAGLLSVSLLIKTDTVSAHGYVQSPPARGYQGQLDSQSLGWTAAFNIYGNVISNPQSLEAPKGFPECGPADGRIASANGGLGQIGDFVLDNQTSSRWKKTSISTGSNIFTWKYTAPHKTTKWHYYMTKTGWDQNAPLKHSELELIGTINHDGSPATNNLSHTINIPTDRSGYHIVLAVWDVADTSNAFYNVIDINVNNKNASSQVFGPFL
# Tests used:
# Test in all cases: glycan array binding signal (z-score within array); higher = stronger binding
# Settings in all cases: glycan notation: IUPAC condensed, linker removed
# [1] = biological target: Fuc(a1-2)Gal(b1-3)GalNAc(b1-4)[Neu5Ac(a2-3)]Gal(b1-4)Glc
# In short: (§1)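 The binding signal is a Z-score computed within each array and averaged over linkers. Arrays of the same protein sequence at different concentrations or buffers were also averaged together. Data originate from 3228 arrays in the Consortium for Functional Glycomics database, kept only where the protein sequence was available.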
# [2] = biological target: Fuc(a1-2)Gal(b1-3)[Fuc(a1-4)]GlcNAc
# In short: as §1
# [3] = biological target: Fuc(a1-2)Gal(b1-4)GlcNAc(b1-2)[Fuc(a1-2)Gal(b1-4)GlcNAc(b1-4)]Man(a1-3)[Fuc(a1-2)Gal(b1-4)GlcNAc(b1-2)Man(a1-6)]Man(b1-4)GlcNAc(b1-4)GlcNAc
# In short: as §1
# [4] = biological target: Fuc(a1-2)Gal(b1-4)[Fuc(a1-3)]GlcNAc(b1-3)Gal(b1-4)[Fuc(a1-3)]GlcNAc
# In short: as §1
# [5] = biological target: Fuc(a1-2)Gal3S(b1-4)GlcNAc
# In short: as §1
# [6] = biological target: Fuc(a1-2)[Gal(a1-3)]Gal(b1-4)[Fuc(a1-3)]GlcNAc(b1-3)GalNAc
# In short: as §1
# [7] = biological target: Fuc(a1-2)[GalNAc(a1-3)]Gal(b1-3)GlcNAc(b1-2)Man(a1-3)[Fuc(a1-2)[GalNAc(a1-3)]Gal(b1-3)GlcNAc(b1-2)Man(a1-6)]Man(b1-4)GlcNAc(b1-4)[Fuc(a1-6)]GlcNAc
# In short: as §1
# Gal(a1-2)Gal = biological target: Gal(a1-2)Gal
# In short: as §1
# [8] = biological target: Gal(a1-3)Gal(b1-3)[Fuc(a1-4)]GlcNAc(b1-2)Man(a1-3)[Gal(a1-3)Gal(b1-3)[Fuc(a1-4)]GlcNAc(b1-2)Man(a1-6)]Man(b1-4)GlcNAc(b1-4)GlcNAc
# In short: as §1
# Gal(a1-3)Gal(b1-4)GlcNAc = biological target: Gal(a1-3)Gal(b1-4)GlcNAc
# In short: as §1
# Gal(a1-4)Gal(b1-4)GlcNAc = biological target: Gal(a1-4)Gal(b1-4)GlcNAc
# In short: as §1
# [9] = biological target: Gal(b1-3)GlcNAc(b1-2)Man(a1-3)[GlcNAc(b1-4)][Gal(b1-3)GlcNAc(b1-2)Man(a1-6)]Man(b1-4)GlcNAc(b1-4)GlcNAc
# In short: as §1
# [10] = biological target: Gal(b1-3)GlcNAc(b1-3)Gal(b1-4)[Fuc(a1-3)]GlcNAc
# In short: as §1
# [11] = biological target: Gal(b1-4)GlcNAc(b1-2)Man(a1-6)[GlcNAc(b1-2)Man(a1-3)]Man(b1-4)GlcNAc(b1-4)GlcNAc
# In short: as §1
# [12] = biological target: Gal(b1-4)GlcNAc(b1-3)Gal(b1-4)GlcNAc(b1-2)[Gal(b1-4)GlcNAc(b1-3)Gal(b1-4)GlcNAc(b1-6)]Man(a1-6)[Gal(b1-4)GlcNAc(b1-3)Gal(b1-4)GlcNAc(b1-2)Man(a1-3)]Man(b1-4)GlcNAc(b1-4)GlcNAc
# In short: as §1
# [13] = biological target: Gal(b1-4)GlcNAc(b1-3)Gal(b1-4)GlcNAc(b1-3)Gal(b1-4)GlcNAc(b1-3)Gal(b1-4)GlcNAc(b1-2)Man(a1-3)[Gal(b1-4)GlcNAc(b1-3)Gal(b1-4)GlcNAc(b1-3)Gal(b1-4)GlcNAc(b1-3)Gal(b1-4)GlcNAc(b1-2)Man(a1-6)]Man(b1-4)GlcNAc(b1-4)[Fuc(a1-6)]GlcNAc
# In short: as §1
# [14] = biological target: Gal(b1-4)GlcNAc(b1-3)Gal(b1-4)GlcNAc(b1-3)Gal(b1-4)GlcNAc(b1-3)Gal(b1-4)GlcNAc(b1-3)Gal(b1-4)GlcNAc(b1-2)Man(a1-3)[Gal(b1-4)GlcNAc(b1-3)Gal(b1-4)GlcNAc(b1-3)Gal(b1-4)GlcNAc(b1-3)Gal(b1-4)GlcNAc(b1-3)Gal(b1-4)GlcNAc(b1-2)Man(a1-6)]Man(b1-4)GlcNAc(b1-4)[Fuc(a1-6)]GlcNAc
# In short: as §1
# [15] = biological target: Gal(b1-4)GlcNAc(b1-3)Gal(b1-4)GlcNAc(b1-3)Gal(b1-4)GlcNAc(b1-3)Gal(b1-4)GlcNAc(b1-3)Gal(b1-4)GlcNAc(b1-2)[Gal(b1-4)GlcNAc(b1-3)Gal(b1-4)GlcNAc(b1-3)Gal(b1-4)GlcNAc(b1-3)Gal(b1-4)GlcNAc(b1-3)Gal(b1-4)GlcNAc(b1-6)]Man(a1-6)[Gal(b1-4)GlcNAc(b1-3)Gal(b1-4)GlcNAc(b1-3)Gal(b1-4)GlcNAc(b1-3)Gal(b1-4)GlcNAc(b1-3)Gal(b1-4)GlcNAc(b1-2)Man(a1-3)]Man(b1-4)GlcNAc(b1-4)[Fuc(a1-6)]GlcNAc
# In short: as §1
# [16] = biological target: Gal(b1-4)GlcNAc(b1-6)GalNAc
# In short: as §1
# Gal(b1-4)GlcNAc6P = biological target: Gal(b1-4)GlcNAc6P
# In short: as §1
# Gal3S(b1-3)GalNAc = biological target: Gal3S(b1-3)GalNAc
# In short: as §1
# [17] = biological target: GalNAc(a1-3)GalNAc(b1-3)Gal(a1-4)Gal(b1-4)Glc
# In short: as §1
# [18] = biological target: GalNAc(b1-4)GlcNAc(b1-2)Man(a1-3)[GalNAc(b1-4)GlcNAc(b1-2)Man(a1-6)]Man(b1-4)GlcNAc(b1-4)GlcNAc
# In short: as §1
# GalNAc3S(b1-4)GlcNAc3S = biological target: GalNAc3S(b1-4)GlcNAc3S
# In short: as §1
# Glc(a1-6)Glc(a1-6)Glc = biological target: Glc(a1-6)Glc(a1-6)Glc
# In short: as §1
binder,measurement,setting,value
B1,glycan array binding signal (z-score),[1],-0.276
same,glycan array binding signal (z-score),[2],-0.377
same,glycan array binding signal (z-score),[3],6.68
same,glycan array binding signal (z-score),[4],-0.587
same,glycan array binding signal (z-score),[5],3.62
same,glycan array binding signal (z-score),[6],-1.52
same,glycan array binding signal (z-score),[7],-0.211
same,glycan array binding signal (z-score),Gal(a1-2)Gal,-0.28
same,glycan array binding signal (z-score),[8],-0.268
same,glycan array binding signal (z-score),Gal(a1-3)Gal(b1-4)GlcNAc,-0.436
same,glycan array binding signal (z-score),Gal(a1-4)Gal(b1-4)GlcNAc,0.111
same,glycan array binding signal (z-score),[9],-0.473
same,glycan array binding signal (z-score),[10],-0.324
same,glycan array binding signal (z-score),[11],-0.512
same,glycan array binding signal (z-score),[12],0.114
same,glycan array binding signal (z-score),[13],4.11
same,glycan array binding signal (z-score),[14],6.2
same,glycan array binding signal (z-score),[15],6.18
same,glycan array binding signal (z-score),[16],-0.959
same,glycan array binding signal (z-score),Gal(b1-4)GlcNAc6P,0.236
same,glycan array binding signal (z-score),Gal3S(b1-3)GalNAc,-0.215
same,glycan array binding signal (z-score),[17],-0.96
same,glycan array binding signal (z-score),[18],-0.578
same,glycan array binding signal (z-score),GalNAc3S(b1-4)GlcNAc3S,-0.284
same,glycan array binding signal (z-score),Glc(a1-6)Glc(a1-6)Glc,0.839
